The values that follow come from PubChem BioAssay AID1852 (Sanford-Burnham Center for Chemical Genomics, 2009).

Hit rate of the full screen: of about 2,500 compounds, about 1,100 (44%) were called active. So high a share suggests a set chosen from earlier hits. The list shows a part of the results. Values without a mark were called inactive.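 The calls were made as follows: active = inhibition above 50% at 4 µM in the single-point screen; inactive = inhibition of 50% or less.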

This assay in a line: blockers of TNF-a NF-kB luciferase induction – cell-based, HEK293T NF-kB-Luc, luminescence, selectivity assay for NOD1/NOD2 signaling inhibitor project, primary screen (AID 1852). The conditions noted are these: TNF-a induced, 14 h, at 4 µM, stronger effect = higher value.
One may read the inhibition as the relative decrease from the control value, in per cent. In the case of `Cc1ccccc1NC(=O)/C=C/c1ccc([N+](=O)[O-])s1`, the inhibition was 104% (active).
To `COc1ccc(C)cc1NC(=O)CN(C)S(=O)(=O)c1ccc2c(c1)c(=O)n(C)c(=O)n2C` belongs 19.7%; to `COC(=O)C1=C(C)N(c2ccc(F)cc2)/C(=C/c2ccc(O)cc2)C1=O`, -3%; to `Cc1cc(C)cc(NC(=O)CSc2nnc(Cc3cccn3C)n2-c2ccc(F)cc2)c1`, 59.6% (active).
With `Cc1ccc(OCc2nnc(SC3CCc4ccccc4C3=O)n2C)cc1` (stereo not given) the figure was 17.5%.
To `COc1ccc(-n2ncc(Cl)c(Cl)c2=O)cc1` belongs 78.2% (active).
As to `O=C(Nc1cc(S(=O)(=O)Nc2ccccc2Cl)ccc1O)c1cc2c(s1)CCCC2`, the inhibition is 36.1%.
To `Cc1scc(C(=O)N/N=C/c2ccc([N+](=O)[O-])o2)c1C` belongs 72% (active); to `CC(=O)NC(c1ccc(Cl)cc1Cl)c1ccc2cccnc2c1O` (stereo not given), 15.6%.
Take `O=C(c1cnc(N2CCN(c3ccccn3)CC2)c2ccccc12)N1CCN(c2cccc(Cl)c2)CC1`: the inhibition is 53.2% (active).
To `NC(=O)C1CCN(c2ccc(S(=O)(=O)N3CCC(Cc4ccccc4)CC3)cn2)CC1` belongs 32.5%; to `N#CC(C#N)=C(Nc1ccc(F)cc1)SCc1cccc(Br)c1`, 54.7% (active).
With `N#CC(c1cccc(Cl)c1)c1ccc2c(C(F)(F)F)cc(C(F)(F)F)nc2n1` (stereo not given) the figure was 55.7% (active); with `Cc1cc(Nc2cccc([N+](=O)[O-])c2)n2c(nc3ccccc32)c1C#N`, 78.7% (active); with `CCOC(=O)c1sc(N2C(=O)C(O)=C(C(=O)c3ccco3)C2c2ccco2)nc1C` (stereo not given), 76.1% (active).
To `CN(C)c1ccc(C(C(=O)NCc2ccccc2)N(Cc2ccco2)C(=O)c2snc(C(N)=O)c2N)cc1` (stereo not given) belongs 11.8%; to `COc1ccc(C2C(O)C(c3c[nH]c4ccccc34)=NN2C(=O)CCl)cc1` (stereo not given), 96.7% (active).
Turning to `CCOC(=O)C1=C(c2ccc(OC)cc2)C(=O)c2ccccc2C1=O`, the inhibition is 108% (active).
Turning to `O=C(NNC(=O)c1cc(-c2ccccc2)nn1-c1ccccc1)c1ccccc1`, the inhibition was 11.9%.
With `COc1ccccc1N1CCN(c2ncnc3sc(C)c(-c4ccccc4)c23)CC1` the figure was 26.9%; with `O=C(N/N=C/c1ccc([N+](=O)[O-])o1)c1ccc2c(c1)OCO2`, 71.8% (active); with `Cc1cc(C)cc(OCC(=O)OC/C(O)=C(\C#N)c2nc3ccccc3[nH]2)c1`, 103% (active).
With `CC(=O)c1c(O)c(C)c(O)c2c1OC1=CC(=O)C(C(C)=O)C(=O)[C@@]12C` (stereo not given in full) the figure was 80.3% (active); with `COc1ccc(Cc2nc3ccc(C(=O)N4CCN(C)C(C)C4)cc3o2)cc1OC` (stereo not given), 45.4%.
With `COc1cc(Cl)c(C)cc1NC(=O)CN(C)Cc1cccc(OC)c1OC` the figure was 57.5% (active).
With `COc1ccc(NC(=O)C2CCN(c3ncnc4c3nc3n4CCCCC3)CC2)cc1Cl`, the inhibition was 43.2%.
To `COc1cc(C(=O)Nc2ccc(-c3nc4cc(C)ccc4o3)c(O)c2)cc(OC)c1OC` belongs 13.8%; to `COc1ccc(-c2cc(C(F)(F)F)nc(S(C)(=O)=O)n2)cc1OC`, 89.3% (active); to `O=C(CSc1nnnn1C1CC2CCC1C2)Nc1ccnc2ccccc12` (stereo not given), 54.8% (active).
With `Cc1ccc(-c2csc(NC(=O)c3ccc4c(=O)n5c(nc4c3)CCCCC5)n2)cc1`, the inhibition is 97.1% (active).
To `Cc1ccc(C(=O)N2CCN(c3ccc(NC(=O)c4ccc5c(c4)OCCO5)cc3)CC2)cc1` belongs 84.2% (active); to `Cc1nnc(N2CCCC(C(=O)Nc3cc(F)ccc3F)C2)c2nn(-c3ccccc3)c(C)c12` (stereo not given), 95.7% (active).
To `COc1cc2ncnc(NCCc3ccccc3)c2cc1OC` belongs 4.6%.
With `Oc1ccc(N=Nc2ccc3c(c2)OCCO3)c2cccnc12` the figure was 39.5%.
With `O=C(c1ccc(S(=O)(=O)c2ccccc2Cl)c([N+](=O)[O-])c1)N1CCCCCC1`, the inhibition was 26.2%.
With `O=C(NCCCSc1ccccc1)c1cc(Br)ccc1O` the figure was 69.9% (active).
For `COc1ccc(OC)c(CCNC(=O)Cn2nc(C)c3c(C)n(-c4ccc(C)cc4)nc3c2=O)c1`, the inhibition is 69.7% (active).
`O=C(CSc1nc2ccccc2c(=O)[nH]1)Nc1ccccc1C(F)(F)F`: the inhibition is 21.5%.
With `COc1ccc(-c2cc3nc(CCl)[nH]c(=O)c3s2)cc1` the figure was 25.2%; with `O=C(N/N=C/c1ccc(O)cc1O)c1ccncc1`, 28.2%.
To `COc1ccc(CCNS(=O)(=O)c2ccc(Br)s2)cc1` belongs 35%; to `C=CCn1c(Oc2ccccc2F)nc2c1c(=O)n(C)c(=O)n2C`, 78.4% (active); to `CCS(=O)(=O)c1ncc(Cl)c(C(=O)Nc2ccc(C)cc2)n1`, 99.2% (active).
With `COc1ccc(/C=C2/SC(=S)N(CCC(=O)O)C2=O)cc1` the figure was 36%; with `C/C(Cn1nnc([N+](=O)[O-])n1)=N\NC(=O)c1ccc(Cl)c(Cl)c1`, 31.3%.
In the case of `Fc1ccc(F)c(CNc2ncnc3cc(Cl)ccc23)c1`, the inhibition was 8.3%.
To `CC(=O)NC(=C(Cl)Cl)S(=O)(=O)c1ccccc1` belongs 42.6%.
With `O=[N+]([O-])c1cc([N+](=O)[O-])c2oc(-c3ccccc3)c(Br)c2c1O` the figure was 66% (active).
To `CCc1ccc(OCC(=O)Nc2ccc(-c3cc4ccccc4oc3=O)c(OC)c2)cc1` belongs 51.2% (active); to `O=C(Nc1ccc2nn(-c3ccccc3)nc2c1)c1ccc2c(c1)OCCO2`, 31.9%; to `CCC(Cc1ccccc1)NS(=O)(=O)c1ccc2c(c1)NC(=O)C(C)S2` (stereo not given), -1.2%.
On to `Cc1cc(NC(=O)c2cccs2)n(-c2nc3ccccc3[nH]2)n1`, for which the inhibition is 35.4%.
As to `Cc1cc(C(=O)Nc2ccccc2C(=O)O)ccc1NC(=O)COc1ccccc1Cl`, the inhibition was -11.7%.
With `CN(CC1CCCO1)S(=O)(=O)c1ccc(C(=O)Nc2nc3cc4c(cc3s2)OCO4)cc1` (stereo not given) the figure was 69.7% (active); with `CC(C)C[C@H](NC(=O)c1nc[nH]c1C(=O)N1CCN(C(=O)OC(C)(C)C)CC1)C(=O)OC(C)(C)C`, 2.4%; with `COc1ccccc1CNS(=O)(=O)c1ccc2c(c1)N(C(C)=O)CC(C)S2` (stereo not given), 35.3%.
Take `CN(C)c1cc[n+](CC(=O)c2ccc(-c3ccccc3)cc2)cc1`: the inhibition was 47.3%.
Turning to `COc1cccc(C(=O)Nc2ccc3nc(N4CCN(c5ncccn5)CC4)cc(C)c3c2)c1OC`, the inhibition was 101% (active).
For `O=C(NC1CCCCC1)C(c1cccnc1)N(C(=O)CCl)c1ccccc1Cl` (stereo not given), the inhibition was 58.7% (active).
Take `CCC1C(=NO)C(CC)C(c2ccccc2)NC1c1ccccc1` (stereo not given): the inhibition was 32.5%.
